Data published in PubChem BioAssay.
“And” between values parts separate entries of the source, which are not always exact repeats. Equal values may be shown once. Records with an inconclusive call do not appear. For some assays here: Potency and affinity values are given separately. The source made the active and inactive calls. Unless noted, the limit is not given here; nearly all actives have IC50 up to about 0.91 µM.

How the values were obtained:
[1] = selective SMN2 exon splicing luciferase activators – cell-based, SMN2/SMN1 luciferase reporters (AID 1598; call rule not given here); conditions: SMN2 vs SMN1 luciferase splicing reporter cells, at 10 µM; SMN1 luciferase ratio: measured here: SMN1 luciferase reporter average; SMN2 luciferase ratio: measured here: SMN2 luciferase reporter average, stronger effect = higher value; SMN2/SMN1 luciferase ratio: stronger effect = higher value
[2] = human hepatoma cell viability loss – ATP luminescence, cytotoxicity control for P. falciparum antimalarial project, primary screen (AID 2303;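 active = inhibition above 50%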;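 also: 0% = DMSO wells and 100% = digitonin-killed cells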); conditions: HepG2 viability, 24-48 h, at 10 µM, stronger effect = higher value
[3] = target: Calcium-dependent protein kinase 4 (Plasmodium falciparum (isolate 3D7)) (UniProt Q8IBS5); assay: PfCDPK4 kinase inhibitors, biochemical, TCAMS library (AID 1159588); conditions: recombinant PfCDPK4, Kinase-Glo ATP depletion luminescence
Chain of Calcium-dependent protein kinase 4 (Plasmodium falciparum (isolate 3D7)) (Q8IBS5 whole entry, looked up): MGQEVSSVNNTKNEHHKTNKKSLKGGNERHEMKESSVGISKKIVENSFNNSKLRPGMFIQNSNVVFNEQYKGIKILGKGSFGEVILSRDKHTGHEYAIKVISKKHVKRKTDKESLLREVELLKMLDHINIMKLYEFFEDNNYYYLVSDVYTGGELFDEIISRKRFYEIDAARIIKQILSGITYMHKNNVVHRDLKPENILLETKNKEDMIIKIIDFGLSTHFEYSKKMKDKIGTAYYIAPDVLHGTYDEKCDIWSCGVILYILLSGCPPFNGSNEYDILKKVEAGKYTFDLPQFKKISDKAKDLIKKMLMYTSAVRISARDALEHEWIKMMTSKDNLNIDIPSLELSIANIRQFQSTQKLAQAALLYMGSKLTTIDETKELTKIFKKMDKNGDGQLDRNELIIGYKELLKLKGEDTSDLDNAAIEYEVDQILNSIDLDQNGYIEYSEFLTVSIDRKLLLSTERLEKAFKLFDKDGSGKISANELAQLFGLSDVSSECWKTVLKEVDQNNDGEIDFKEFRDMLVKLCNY

[4] = rescue of PC12 cells from polyQ htt toxicity – LDH release (AID 1610); conditions: PC12 mutant huntingtin toxicity, final LDH at 4 uM, stronger effect = lower value
[5] = glutamate excitotoxicity neuroprotectants – cell-based, TUNEL DNA degradation staining, MNGlu (AID 1594; call rule not given here); conditions: motor neurons, glutamate-induced death, at 1 µM, stronger effect = higher value

NC12CC3CC(CC(C3)C1)C2
SMN1 luciferase ratio [1]: 0.84
SMN2/SMN1 luciferase ratio [1]: 1.22 (active)
SMN2 luciferase ratio [1]: 1.01
inhibition [2]: 31% (inactive)
outcome [3]: inactive

c1ccc([C@H]2CN3CCSC3=N2)cc1
inhibition [2]: 11% (inactive)
outcome [3]: inactive

N=C(N)c1ccc(OCCCCCOc2ccc(C(=N)N)cc2)cc1
outcome [3]: inactive

CCN(CC)CCCC(C)Nc1ccnc2cc(Cl)ccc12 (stereo not drawn)
inhibition [2]: 12% (inactive)
outcome [3]: inactive

c1ccc(CC2=NCCN2)cc1
inhibition [2]: 3% (inactive)
outcome [3]: inactive

CCN(CCO)CCCC(C)Nc1ccnc2cc(Cl)ccc12 (stereo not drawn)
inhibition [2]: 3% (inactive)
outcome [3]: inactive

CC[C@H]1CN2CCc3cc(OC)c(OC)cc3[C@@H]2C[C@@H]1C[C@H]1NCCc2cc(OC)c(OC)cc21
inhibition [2]: 43% (inactive)
outcome [3]: inactive

CCN(CC)CCCC(C)Nc1c2ccc(Cl)cc2nc2ccc(OC)cc12 (stereo not drawn)
outcome [3]: inactive

CCCCCN=C(N)N/N=C/c1c[nH]c2ccc(OC)cc12
inhibition [2]: 16% (inactive)
outcome [3]: inactive

CC(C)C(=O)Nc1ccc([N+](=O)[O-])c(C(F)(F)F)c1
normalised LDH release [4]: 0.739

CCc1nc(N)nc(N)c1-c1ccc(Cl)cc1
inhibition [2]: 66% (active) and 71% (active)

CN(C)CCOC(c1ccc(Cl)cc1)c1ccccn1 (stereo not drawn)
normalised LDH release [4]: 0.839

COC1=CC(=O)C[C@@H](C)[C@]12Oc1c(Cl)c(OC)cc(OC)c1C2=O
protection [5]: 17% (active)
